Data from PubChem BioAssay AID488864 (Broad Institute, 2010).
Potency and affinity values are given separately. Values without a mark were called inactive.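 The calls were made as follows: active = ATP signal reduced by compound, with fitted active dose under ten times the top valid tested dose; inactive = the rest, compounds that increase ATP levels included.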

experiment: INS-1E beta-cell viability without cytokines, dose response, cytotoxicity control for beta-cell cytokine protection project, CellTiter-Glo luminescence, dry powder (AID 488864); conditions: INS-1E rat beta cells, 48 h, no cytokines; series mostly up to 26 µM; activity change, negative = ATP decrease: at the top concentration

In order of rising “activity change, negative = ATP decrease” value:
1. N#Cc1ccc2cc(Br)c(C(F)(F)P(=O)(O)O)cc2c1  -3.66%
2. C[C@@H]1CN([C@@H](C)CO)C(=O)c2cccc(NC(=O)Nc3cccc4ccccc34)c2O[C@H]1CN(C)C(=O)Nc1ccc2c(c1)OCO2  -3.25%
3. COc1ccc(S(=O)(=O)N(C)C[C@@H]2Oc3c(NC(=O)c4cnccn4)cccc3C(=O)N([C@@H](C)CO)C[C@H]2C)cc1  -2.23%
4. COc1ccc(S(=O)(=O)N(C)C[C@@H]2Oc3c(NC(=O)c4ccc(-c5nccs5)cc4)cccc3C(=O)N([C@@H](C)CO)C[C@H]2C)cc1  -1.51%
5. C[C@@H]1CN([C@@H](C)CO)C(=O)c2cccc(NC(=O)Nc3cccc4ccccc34)c2O[C@H]1CN(C)S(=O)(=O)c1ccc2ncsc2c1  -1.15%
6. C[C@@H]1CN([C@@H](C)CO)C(=O)c2cccc(NC(=O)Nc3ccccc3)c2O[C@H]1CN(C)S(=O)(=O)c1ccc(F)cc1  -0.503%
7. Cc1noc(C)c1NC(=O)N(C)C[C@@H]1Oc2c(NC(=O)Nc3cccc4ccccc34)cccc2C(=O)N([C@@H](C)CO)C[C@H]1C  0.037%
8. COc1ccc(S(=O)(=O)N(C)C[C@@H]2Oc3c(NC(=O)Nc4ccccc4)cccc3C(=O)N([C@H](C)CO)C[C@H]2C)cc1  1.41%
9. COc1ccc(S(=O)(=O)N(C)C[C@@H]2Oc3c(NC(=O)Nc4cccc5ccccc45)cccc3C(=O)N([C@@H](C)CO)C[C@H]2C)cc1OC  1.83%
10. COc1ccc(S(=O)(=O)N(C)C[C@@H]2Oc3c(NC(=O)NC(C)C)cccc3C(=O)N([C@@H](C)CO)C[C@H]2C)cc1  1.96%
11. COc1ccc(S(=O)(=O)N(C)C[C@@H]2Oc3c(NC(=O)Nc4c(C)noc4C)cccc3C(=O)N([C@@H](C)CO)C[C@H]2C)cc1  2.2%
12. COc1ccc(S(=O)(=O)N(C)C[C@H]2Oc3c(NC(=O)Nc4cccc5ccccc45)cccc3C(=O)N([C@H](C)CO)C[C@@H]2C)cc1  2.53%
13. C[C@@H]1CN([C@@H](C)CO)C(=O)c2cccc(NC(=O)Nc3cccc4ccccc34)c2O[C@H]1CN(C)S(=O)(=O)c1ccc2c(c1)oc(=O)n2C  2.94%
14. C[C@@H]1CN([C@@H](C)CO)C(=O)c2cccc(NC(=O)Nc3cccc4ccccc34)c2O[C@H]1CN(C)S(=O)(=O)c1ccc(F)cc1  3.33%
15. C[C@@H]1CN([C@@H](C)CO)C(=O)c2cccc(NC(=O)Nc3ccccc3)c2O[C@H]1CN(C)S(=O)(=O)c1ccc(Cl)cc1  3.91%
16. COc1ccc(S(=O)(=O)N(C)C[C@@H]2Oc3c(NC(=O)c4cccc5ccccc45)cccc3C(=O)N([C@@H](C)CO)C[C@H]2C)cc1  4.48%
17. COc1ccc(S(=O)(=O)N(C)C[C@@H]2Oc3c(NC(=O)c4cc(C)nn4C)cccc3C(=O)N([C@@H](C)CO)C[C@H]2C)cc1  4.75%
18. Cc1ccc(S(=O)(=O)N(C)C[C@@H]2Oc3c(NC(=O)Nc4cccc5ccccc45)cccc3C(=O)N([C@@H](C)CO)C[C@H]2C)cc1  5.11%
19. COc1ccc(NC(=O)N(C)C[C@@H]2Oc3c(NC(=O)Nc4cccc5ccccc45)cccc3C(=O)N([C@@H](C)CO)C[C@H]2C)cc1  5.19%
20. Cc1ccc(S(=O)(=O)N(C)C[C@@H]2Oc3c(NC(=O)Nc4ccc(F)cc4)cccc3C(=O)N([C@H](C)CO)C[C@H]2C)cc1  5.77%
21. COc1ccc(S(=O)(=O)N(C)C[C@@H]2Oc3c(NC(=O)C4CCCCC4)cccc3C(=O)N([C@@H](C)CO)C[C@H]2C)cc1  6.29%
22. Cc1ccc(S(=O)(=O)N(C)C[C@@H]2Oc3c(NC(=O)Nc4ccccc4)cccc3C(=O)N([C@@H](C)CO)C[C@H]2C)cc1  8.13%
23. C[C@@H]1CN([C@@H](C)CO)C(=O)c2cccc(NC(=O)Nc3ccc(F)cc3)c2O[C@H]1CN(C)S(=O)(=O)c1ccc(Cl)cc1  8.98%
24. COc1ccc(S(=O)(=O)N(C)C[C@H]2Oc3c(NC(=O)Nc4cccc5ccccc45)cccc3C(=O)N([C@@H](C)CO)C[C@@H]2C)cc1  9.1%
25. C[C@@H]1CN([C@H](C)CO)C(=O)c2cccc(NC(=O)Nc3ccc(F)cc3)c2O[C@H]1CN(C)S(=O)(=O)c1ccc(Cl)cc1  11.6%
26. C[C@@H]1CN([C@@H](C)CO)C(=O)c2cccc(NC(=O)Nc3cccc4ccccc34)c2O[C@H]1CN(C)S(=O)(=O)c1ccc2c(n1)N(C)CCO2  11.8%
27. COc1ccc(S(=O)(=O)N(C)C[C@@H]2Oc3c(NC(=O)Nc4cccc5ccccc45)cccc3C(=O)N([C@@H](C)CO)C[C@H]2C)cc1C  12%

With `Cc1ccc(S(=O)(=O)N(C)C[C@H]2Oc3c(NC(=O)Nc4cccc5ccccc45)cccc3C(=O)N([C@@H](C)CO)C[C@@H]2C)cc1` the “activity change, negative = ATP decrease” value was 3.34% [at 12 µM].

With `C[C@@H]1CN([C@@H](C)CO)C(=O)c2cccc(NC(=O)Nc3cccc4ccccc34)c2O[C@H]1CN(C)C(=O)Nc1ccccc1` the “activity change, negative = ATP decrease” value was -6.04% [at 23.5 µM].
